This is a sample that favours compounds with a hit; in the whole collection about 8% have one here.
KB-V1 cytotox – qHTS assay for MDR1-selective chemotherapeutics: Primary screen using the drug-selected MDR subline cells KB-V1; Potency, µM (doses to about 46.1 µM), hits mostly cytotoxic; KB-V1 MDR cells viability, CellTiter-Glo, 72 h; 400,000 tested, 3.4% active; also: % is scaled to controls: 0 for no effect and ±100 for the full control effect; nearly all actives have a fitted effect of over 60% in size
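Luminescent ATP read-out (CellTiter-Glo, 10 min) measures survival of drug-selected KB-V1 MDR cells after 72 h, 37 degrees C compound exposure. Medium: phenol-red-free DMEM, 10% FBS. Values from fitted concentration-response curves.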
KB-3-1 cytotox – qHTS assay for MDR1-selective chemotherapeutics: Primary screen using the parental adenocarcinoma cell KB-3-1 | Potency, µM (highest dose often 46.1 µM), most hits filed as cytotoxic | KB-3-1 viability, CellTiter-Glo ATP luminescence, 72 h | 400,000 tested, 1.4% active; also: % is scaled to controls: 0 for no effect and ±100 for the full control effect; nearly all actives have a fitted effect of over 60% in size
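Screening of KB-3-1 cells (DMEM, 10% FBS, phenol-red free) ran from lowest to highest compound concentration; after 72 h at 37 °C viability was read luminescently and curves fitted.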
HT1080-NT tox – qHTS for induction of synthetic lethality in tumor cells producing 2HG: qHTS for the HT-1080-NT fibrosarcoma cell line. 360,000 tested, 1.6% active. Potency, µM (top dose mostly 46.1 µM), without a hit: at the top dose activity, negative = less viability, actives largely listed as cytotoxic. HT-1080-NT fibrosarcoma viability, CellTiter-Glo ATP luminescence, 48 h;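 also: NT is the 2HG producing partner of a matched IDH1 knockdown line; 0% = DMSO-treated cells and -100% = media-only wells without cells; nearly all actives have a fitted effect of over 55% in size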
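HT-1080-NT fibrosarcoma cells (2HG-overproducing), 750 cells/well in RPMI with 5% FBS, dosed after 2 h and incubated 48 h at 37C. CellTiter-Glo luminescence normalized to DMSO and no-cell wells; concentration-response curves fitted and classed.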
SW480 rereplic – A quantitative high throughput screen for small molecules that induce DNA re-replication in SW480 colon adenocarcinoma cells; 340,000 tested, 1.8% active; Potency, µM (series often up to 46.1 µM), for the others: at the top dose re-replication activation, actives largely listed as activators; SW480 DNA re-replication, Hoechst DNA content imaging, 48 h; also: % of control where 0% means no effect; nearly all actives have a fitted effect of over 55% in size
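DNA re-replication was detected as more nuclei of elevated Hoechst intensity after 48 hr exposure to compound (23 nL pinned per well of 250 cells).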
MCF10A rerep – A quantitative high throughput screen for small molecules that induce DNA re-replication in MCF 10a normal breast cells. MCF 10A DNA re-replication, Hoechst nuclear intensity, 48 h. Potency, µM (highest dose often 46.1 µM), for the others: at the top dose activity, positive = re-replication, hits mostly activators. 350,000 tested, 2.9% active; also: % of control where 0% means no effect; nearly all actives have a fitted effect of over 50% in size
HT1080 IDH1KD tx – qHTS for induction of synthetic lethality in tumor cells producing 2HG: qHTS for the HT-1080-IDH1KD cell line; Potency, µM (doses to about 46.1 µM), without a hit: at the top dose activity, negative = toxicity, most hits filed as cytotoxic; 360,000 tested, 2% active; HT-1080 IDH1 knockdown viability, ATP luminescence, 48 h;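 also: 0% = DMSO wells and -100% = cell-free medium wells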
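Using the IDH1-knockdown HT-1080 line run in the same batch and compound series as the NT line, viability after 48 h at 37 °C was determined by CellTiter-Glo luminescence and expressed as % activity.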
* hit, by the source's call. Calls follow the shape of the dose curve; as a rule, active = well fitted curve in the direction sought with a large enough effect; inconclusive = small, poorly fitted or top-dose-only effect, or another doubt; inactive = no such curve, though single readings can be large; an effect the other way counts as inactive or inconclusive. Potency is read from the fitted curve at half-maximal effect.

`Cc1cccn2c(=O)c3cc(C#N)c(=NC(=O)c4cccs4)n(CCCOC(C)C)c3nc12` gave KB-V1 cytotox inconclusive, KB-3-1 cytotox inactive, HT1080-NT tox 0%, SW480 rereplic 21µM*, MCF10A rerep inconclusive and HT1080 IDH1KD tx 2%.
For Cc1c(C(=O)N2CCN(Cc3ccccc3)CC2)sc2ncnc(N3CCOCC3)c12 the results were KB-V1 cytotox 18µM*, KB-3-1 cytotox inactive, HT1080-NT tox 0%, SW480 rereplic 0%, MCF10A rerep 8% and HT1080 IDH1KD tx -1%.
`Cc1ccc2c(c1)C(=O)OC(C(=O)Nc1ncc(Cc3ccc(C(C)C)cc3)s1)C2` (stereo not drawn) gave KB-V1 cytotox inactive and KB-3-1 cytotox inactive.
For CC(=C/c1ccc(C(C)C)cc1)/C=N/NC(=O)c1ccncc1 the results were KB-V1 cytotox inactive, KB-3-1 cytotox inactive, HT1080-NT tox 11%, SW480 rereplic -4%, MCF10A rerep 21µM* and HT1080 IDH1KD tx 12%.
`Cc1cccc(NC(=O)c2nc[nH]c2C(=O)NCCCNC(=O)c2[nH]cnc2C(=O)Nc2cccc(C)c2)c1` gave KB-V1 cytotox inactive, KB-3-1 cytotox inactive, HT1080-NT tox 12%, SW480 rereplic -8%, MCF10A rerep -17% and HT1080 IDH1KD tx 12%.
Screening CS(=O)(=O)N(CC(=O)N/N=C/c1ccccc1C(=O)O)c1cccc(Cl)c1Cl returned KB-V1 cytotox inactive, KB-3-1 cytotox inactive, HT1080-NT tox 2%, SW480 rereplic 5%, MCF10A rerep 1% and HT1080 IDH1KD tx -9%.
OC(CN1CCN(c2ccccn2)CC1)Cn1c2ccc(Cl)cc2c2cc(Cl)ccc21 (stereo not drawn) was read as KB-V1 cytotox inconclusive, KB-3-1 cytotox inconclusive, HT1080-NT tox inconclusive, SW480 rereplic inconclusive, MCF10A rerep 21µM* and HT1080 IDH1KD tx 16µM*.
For Cc1ccc(OCCC(=O)OCC(=O)N2CCN(S(=O)(=O)c3ccc(Cl)cc3)CC2)cc1 the results were KB-V1 cytotox inactive, KB-3-1 cytotox inactive, HT1080-NT tox 5%, SW480 rereplic 18µM*, MCF10A rerep 4% and HT1080 IDH1KD tx -2%.
For C=CCSC1=N/C(=C\c2cccnc2)C(=O)N1c1ccc(OC)cc1 the results were KB-V1 cytotox inconclusive, KB-3-1 cytotox inactive, HT1080-NT tox 6%, SW480 rereplic 2%, MCF10A rerep -70% and HT1080 IDH1KD tx 0%.
CC(=C/c1ccccc1)/C=N/NC(=O)c1ccc2nc[nH]c2c1 was read as KB-V1 cytotox inactive, KB-3-1 cytotox inactive, HT1080-NT tox 10%, SW480 rereplic -1%, MCF10A rerep inconclusive and HT1080 IDH1KD tx 14%.
Screening CCOc1ccc(S(=O)(=O)NCC(c2ccc(N(C)C)cc2)N2CCCC2)cc1 (stereo not drawn) returned KB-V1 cytotox inactive and KB-3-1 cytotox inactive.
COC(=O)c1ccccc1COc1cccn2c(N(C)Cc3cccs3)c(C)nc12 was read as KB-V1 cytotox 18µM*, KB-3-1 cytotox inconclusive, HT1080-NT tox inconclusive and HT1080 IDH1KD tx inconclusive.
`Cc1ccc(C)c(Cn2c(SCC(=O)N(C)Cc3ccccc3)nc3ccccc32)c1` gave KB-V1 cytotox inactive and KB-3-1 cytotox inactive.

Source: PubChem (National Center for Advancing Translational Sciences (NCATS))
